Assay outcomes: PubChem, several laboratories
sEH inhibitor: soluble epoxide hydrolase (human) inhibition; P34913; recombinant human sEH enzymatic activity assay; inhibition, % at 2 µM; actives 0.34% (n = 91,000); AID 707; in the data active = inhibition above about 80%
Target sequence (P34913 whole entry, looked up): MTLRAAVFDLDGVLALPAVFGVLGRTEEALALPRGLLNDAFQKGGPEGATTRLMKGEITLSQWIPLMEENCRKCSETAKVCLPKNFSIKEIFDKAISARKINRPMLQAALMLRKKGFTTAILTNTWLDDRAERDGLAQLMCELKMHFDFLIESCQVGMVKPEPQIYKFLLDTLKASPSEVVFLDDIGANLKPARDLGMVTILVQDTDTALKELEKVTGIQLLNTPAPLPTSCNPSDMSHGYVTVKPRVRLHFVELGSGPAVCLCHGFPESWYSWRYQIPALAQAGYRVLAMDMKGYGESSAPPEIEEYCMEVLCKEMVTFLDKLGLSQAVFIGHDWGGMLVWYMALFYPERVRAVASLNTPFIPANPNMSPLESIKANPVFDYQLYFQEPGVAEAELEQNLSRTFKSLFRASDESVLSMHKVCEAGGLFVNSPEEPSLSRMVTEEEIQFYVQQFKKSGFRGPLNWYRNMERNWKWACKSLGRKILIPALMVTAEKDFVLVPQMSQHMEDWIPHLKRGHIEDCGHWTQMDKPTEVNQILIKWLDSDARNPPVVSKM
Measles CPE: protection of cells from measles virus. AID 841. protection (pct of control), % at 4 µM. Measles virus-infected cells, CPE protection, absorbance. actives 1.5% (n = 140,000); in the data active = protection mostly above about 24%, no sharp cut-off; inactive = mostly below about 26%
Calb biofilm kill: kills Candida albicans biofilms. C. albicans biofilm + clotrimazole, Alamar Blue. inhibition, % at 6 µM. actives 0.14% (n = 85,000). AID 834;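 active = inhibition above 20%; inactive = inhibition below 20%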;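 also: preformed 24 hr biofilms exposed to compound for 48 hr; 0% = biofilm without compound and 100% = blank killed by clotrimazole plus chlorhexidine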
cytoskel mod: alters cytoskeleton assembly in HUVEC cells; HUVEC TNFa F-actin phalloidin imaging, high content; inhibition, % at 2 µM; actives 0.18% (n = 91,000);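 active = inhibition above the batch mean plus 3 SD and confirmed as a hit by visual image inspection, cut at about 30% in these data, passing the limit was not always enough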
sEH activator: activators of human soluble epoxide hydrolase | activation, % at 2 µM | purified human sEH enzymatic activity, activator screen | P34913 | AID 717 | actives 0.04% (n = 91,000); in the data active = activation above about 37%
Starred values were filed as active, the others as inactive; . = no result given. Hits are enriched below; roughly 1.9% of the tested compounds scored in any of these assays.

SMILES | sEH inhibitor | Measles CPE | Calb biofilm kill | cytoskel mod | sEH activator
COc1ccc(N2CCC(CNC(=S)Nc3cccc(OC)c3)C2)cc1 (stereo unspecified) | . | 5.3 | . | . | .
COc1ccc(CCN2C(=O)CC(NNC(=O)c3ccc(F)cc3)C2=O)cc1OC (stereo unspecified) | . | 8.3 | . | . | .
CC1(C)CC(=O)C2=C(C1)NC(SCC(=O)Nc1ccccc1)=C(C#N)C2c1ccco1 (stereo unspecified) | -7.8 | 38.2* | 6.4 | -1.2 | 11.3
FC(F)(F)c1cccc(Cn2nnnc2-c2cccc(C(F)(F)F)c2)c1 | 4.0 | 14.0 | . | 17.1 | -1.8
Cc1cccc2sc(NNC(=O)c3ccc4c(c3)OCCO4)nc12 | . | 36.7* | . | . | .
CCS(=O)(=O)c1ccc2oc(SCC(=O)NC34CC5CC(CC(C5)C3)C4)nc2c1 | 7.2 | 23.8 | 7.3 | . | -8.4
c1ccc(CSc2ccc(-c3cccs3)nn2)cc1 | . | 27.7* | . | . | .
COc1cccc(/C=C2\N=C3CCCCCN3C2=O)c1 | -8.6 | 36.2* | 10.0 | . | 5.4
CCOCCCNC(=O)C1CCC(CNS(=O)(=O)c2cccc3nsnc23)CC1 (stereo unspecified) | . | 27.2 | 0.6 | . | .
O=C(NCCC1=CCCCC1)c1ccc(F)c(S(=O)(=O)N2CCOCC2)c1 | 97.4* | 10.1 | -0.3 | -17.7 | -97.4
O=C(NCCN1CCOCC1)c1ccc2c(c1)N(Cc1ccccc1)C(=O)CS2 | 20.7 | 13.0 | 6.1 | 4.1 | -20.8
C/C(=N\NC(=O)CSCc1ccc([N+](=O)[O-])cc1)c1cccc(Br)c1 | . | 35.4* | . | . | .
COCCCNCCOCCOc1ccc(Cl)cc1C(C)(C)C | . | 6.1 | . | . | .
COC(=O)C1=C(O)CSC1=Nc1ccccc1 | 2.0 | 23.5 | -2.5 | -9.2 | -4.6
COc1ccc(CNC(=O)C2CCC(CNS(=O)(=O)c3cccc4nsnc34)CC2)cc1 (stereo unspecified) | 95.2* | 19.5 | 10.2 | 10.3 | -95.3
CON(C)c1nc(OCC#N)nc(N(C)C)n1 | . | 19.4 | . | . | .
O=C(CSc1nnc2ccccn12)Nc1nsc(-c2ccccc2)n1 | . | 27.0* | . | . | .
CCOc1ccc(N2C(=O)C(Cl)=C(Nc3ccccc3O)C2=O)cc1 | -4.2 | 22.6 | 3.6 | -12.8 | 2.2
COc1ccc(C(=O)NC2CCCCCC2)cc1S(=O)(=O)N1CCCc2ccccc21 | 26.9 | 3.4 | -2.5 | 9.0 | -25.1
COc1cc(NC(=S)NCCC(c2ccccc2)c2ccccc2)c(OC)cc1Cl | . | 38.0* | . | . | .
COc1ccc(-c2cn3cccnc3n2)cc1F | . | 29.4* | . | . | .
COc1ccc(C(=O)N[C@H](C(=O)OCC(=O)NC(=O)c2cccn2C)C(C)C)cc1 | . | 2.1 | . | . | .
Clc1cccc(Cl)c1Cn1cnc2c(N3CCCCCC3)ncnc21 | -9.3 | 33.0* | 2.3 | -8.1 | 8.8
COc1cc(CNc2ccc(C(=O)O)cc2)cc(Br)c1OCC(=O)NC(C)(C)C | . | 35.5* | . | . | .
CN1C(=O)CSc2ccc(NC(=O)NCCC3=CCCCC3)cc21 | 77.3 | 23.2 | 5.3 | 8.8 | -76.6
SMILES | sEH inhibitor | Measles CPE | Calb biofilm kill | cytoskel mod | sEH activator
Cc1ccc(NC(=O)C2CCCN(S(=O)(=O)c3cnc[nH]3)C2)c(Br)c1 (stereo unspecified) | -1.2 | 29.4* | 3.9 | -1.7 | 1.2
O=C(CCCN1C(=O)c2ccccc2C1=O)Nc1ccc(S(=O)(=O)N2CCOCC2)cc1 | 70.6 | 13.1 | 10.0 | 29.4 | -71.3
COc1ccc(C(=O)Nc2nc3c(s2)CCCC3)cc1S(=O)(=O)N1CCCc2ccccc21 | . | 35.6* | . | . | .
CCc1cc(C=C(Cl)Cl)oc(=O)c1C | 5.0 | 56.2* | 7.2 | . | -4.1
CCOC(=O)N1CCC(NC(=O)C2CCN(c3nc(-c4ccc(OC)cc4)no3)CC2)CC1 | 66.2 | 44.2* | . | 17.4 | -65.2
CCOc1ccc(CCn2c(-c3ccco3)nc3ccccc3c2=O)cc1OCC | -13.7 | 44.3* | 3.2 | -10.6 | 10.5
O=C(Nc1cc(SCCO)cc([N+](=O)[O-])c1)c1ccco1 | . | 15.2 | . | . | .
CCCS(=O)(=O)N1CCCC(C(=O)NCCc2ccc(OC)c(OC)c2)C1 (stereo unspecified) | 9.6 | 6.2 | . | 27.6 | -7.2
N#Cc1c(Nc2ccccc2)c(/C=N/N=C/c2ccccc2)c[nH]c1=O | . | 25.7* | . | . | .
COc1cc(CCN2C(=O)N[C@@H](c3cccc(C(F)(F)F)c3)C(C(C)=O)=C2C)cc(OC)c1OC | . | 17.5 | . | . | .
CC(=O)c1cnn(-c2cc(Oc3cccc(C)c3)ncn2)c1C | 12.6 | 51.0* | . | -25.1 | -10.9
CCC(=O)Nc1nc2ccc(S(C)(=O)=O)cc2s1 | -6.3 | 52.3* | 11.5 | -2.0 | 12.5
COc1cccc2oc(-c3ccco3)cc(=O)c12 | . | 14.8 | . | . | .
COc1ccc(/C=N/N2CCN(c3ccccc3OC)CC2)cc1OC | -7.6 | 2.9 | . | 13.9 | 6.5
NNC(=O)c1cccc(COc2ccc(Br)cc2)c1 | . | 19.6 | . | . | .
CCn1c(SCCC#N)nnc1-c1ccncc1 | -2.5 | 4.5 | 4.1 | -10.3 | 6.2
COc1cc(NC(=O)Cc2ccccc2)cc(OC)c1 | -8.7 | 58.5* | 4.7 | 35.8 | 10.0
COc1ccc(CCNC(=O)NC2CCCCC2)cc1 | 75.7 | 12.5 | 9.6 | 17.3 | -75.5
CCC(OC(=O)c1cc2sccc2n1C)C(=O)NCc1ccco1 (stereo unspecified) | 4.8 | 1.5 | 5.0 | -13.1 | -6.1
Cc1cc(Oc2ccc(Cl)cc2)nc(-c2ccccc2O)n1 | -7.8 | 30.9* | 10.0 | -8.3 | 11.4
COc1ccc(C(NC(=O)C(C)C)c2c(O)ccc3ccccc23)cc1OC (stereo unspecified) | . | 13.4 | . | . | .
Cc1oc(CC(C)C)cc1C(=O)Nc1cccc2ccccc12 | 4.5 | 37.1* | 1.7 | 9.4 | -4.8
CN1CCCCC1=NCCCn1cnc2c1c(=O)n(C)c(=O)n2C | 5.5 | 19.3* | . | -7.3 | -3.9
O=C(/C=C/c1ccc(Cl)c([N+](=O)[O-])c1)Nc1cccnc1 | -4.1 | 44.3* | . | -1.0 | 7.0
Cc1cc(C)n(-c2ccc(C)c(Cl)c2)n1 | . | 11.1 | . | . | .
SMILES | sEH inhibitor | Measles CPE | Calb biofilm kill | cytoskel mod | sEH activator
COc1cccc(OC)c1OCC(C)CNCC1CCCO1 (stereo unspecified) | 9.8 | 3.8 | 6.3 | 7.5 | -8.0
CCOCCCNc1nc2c(c(=O)n(C)c(=O)n2C)n1CCCc1ccccc1 | -18.9 | 66.8* | 5.5 | -7.0 | 18.3
O=C(CSc1nc2cc(Cl)ccc2s1)N1CCN(C(=O)c2ccco2)CC1 | -7.0 | 61.3* | 0.0 | 15.2 | 7.2
COc1ccccc1N(CC(=O)Nc1ccc(S(=O)(=O)N2CCCCC2)cc1)S(C)(=O)=O | -5.0 | 64.9* | 5.1 | -7.5 | 5.5
CCOC(=O)Nc1ccc2c(c1)N(C(=O)OC)c1ccccc1CC2 | -44.2 | 13.5 | . | -17.0 | 41.0*
Nc1cc(=O)nc(SCC(=O)Nc2cccc3ccccc23)n1CCc1ccccc1 | -4.1 | 3.7 | . | -2.0 | 1.1
Cc1cc(C)cc(-n2nnnc2SCC(=O)Nc2nc(-c3ccc(F)cc3)cs2)c1 | -1.4 | 6.0 | . | -6.9 | 5.7
Cc1cccc2sc(NNC(=O)c3ccc(S(=O)(=O)N4CCCC(C)C4)cc3)nc12 (stereo unspecified) | . | 3.4 | . | . | .
CCOc1ccc(-c2noc(=O)[nH]2)cc1 | -3.1 | 38.3* | 3.1 | 12.2 | 1.8
O=S(=O)(/N=C(/Nc1ccccn1)c1ccccc1)c1ccccc1 | 4.0 | 39.3 | . | 23.2 | -1.2
CN(C)c1ccc(/C=C/c2cc[n+]([O-])cc2)cc1 | -0.7 | 25.1 | -0.8 | 24.9 | 2.3
CC(=O)C1=C(C)N=c2s/c(=C/c3ccc4c(c3)OCO4)c(=O)n2C1c1ccc(N(C)C)cc1 (stereo unspecified) | . | . | 2.5 | . | .
COc1ccccc1C1CC(c2cccs2)=Nc2ccccc2S1 (stereo unspecified) | 9.7 | 11.7 | 2.3 | 1.0 | -11.3
CC(C)C(NC(=O)COc1ccccc1)C(=O)O (stereo unspecified) | -1.1 | 44.4* | 1.6 | -9.3 | 3.5
